Most compounds without a hit are left out; they make up all but 10% or so of the library.
12-hLO inh: 12-hLO (ALOX12) enzyme inhibition. P18054. Potency, µM (highest dose often 57.1 µM), most hits filed as inhibitors. AID 1452. 150,000 compounds, 0.12% hits. purified 12-hLO, xylenol orange hydroperoxide absorbance; further: nearly all actives have a fitted effect of over 55% in size
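Hydroperoxide formation by human 12-lipoxygenase from 40 uM arachidonic acid was followed colorimetrically via ferric-xylenol orange complex, using the 573/405 nm absorbance ratio. Enzyme concentration was 150 nM, with 30 min reaction at room temperature.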
GLA spleen mod: inhibitors or activators of human alpha-galactosidase in spleen homogenate; P06280; human spleen homogenate, 4MU-alpha-Gal fluorescence, 40 min; Potency, µM (series often up to 80 µM), most hits filed as inhibitors; 240,000 compounds, 0.008% hits; AID 2107
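Human spleen homogenate (1 ug) was the enzyme source, with 4-methylumbelliferyl-alpha-D-galactopyranoside (1 mM final) in pH 5.0 citrate buffer with 0.01% Tween-20. Compounds were titrated; after 40 min at 37C, NaOH/glycine stop, 4-MU fluorescence read; AC50 from Hill fits.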
PNC assembly inh: blocks assembly of the perinucleolar compartment | activity change (PNC), negative = inhibition, % at 10 µM | 140,000 compounds, 3.1% hits | PC3M PTB-GFP, PNC prevalence imaging, 16 h; active compounds read low;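 active means readout at or below -70, meaning at least 70% loss of cells showing the perinucleolar compartment, a nuclear body marking cancer cells; inconclusive means readout between -30 and a set limit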
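Read-out is percentage of cells bearing a perinucleolar compartment, from automated 20x imaging of fixed, Hoechst-stained PC3M PTB-GFP cells. Cells were seeded 4 h, then exposed 16 h to compound (23 nl of library stock) in duplicate plates.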
GLA inh pH 4.5: blocks human alpha-galactosidase A at pH 4.5; P06280; purified enzyme, 4-MU-alpha-Gal fluorescence, pH 4.5; activity change, negative = inhibition, % at 105 µM; 230,000 tested, under 10 active; AID 1467
HPGD inh: inhibitors of human 15-hydroxyprostaglandin dehydrogenase (HPGD). 150,000 compounds, 4.3% hits. purified HPGD, NADH fluorescence kinetic, PGE2 substrate. AID 894. P15428. Potency, µM, actives largely listed as inhibitors; active means well fitted inhibition curve with a large enough effect, not every such curve was filed as active; inconclusive means small, poorly fitted or top-dose-only effect, or another doubt; inactive means no such curve, though single readings can be large or run the other way
Target sequence (P15428 whole entry, looked up): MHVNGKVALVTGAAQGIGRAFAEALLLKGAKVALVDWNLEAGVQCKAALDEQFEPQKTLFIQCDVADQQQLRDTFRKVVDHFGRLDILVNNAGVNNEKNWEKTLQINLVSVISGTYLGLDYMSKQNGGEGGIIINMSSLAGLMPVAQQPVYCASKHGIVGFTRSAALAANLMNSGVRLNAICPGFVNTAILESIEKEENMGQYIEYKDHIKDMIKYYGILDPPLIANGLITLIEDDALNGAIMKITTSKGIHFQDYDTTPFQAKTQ
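20 nM HPGD preincubated 15 min at room temperature with compound in 50 mM Tris-HCl pH 8, 0.01% Tween 20. Started with 1 mM NAD+ and 30 uM prostaglandin E2; NADH fluorescence (360/450 nm) read 5 times over 30-s intervals, last minus first.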
ALDH1A1 inh: ALDH1A1 (human) enzyme inhibition | Purified ALDH1A1, NADH fluorescence, propionaldehyde substrate | Potency, µM (titrated, usually from 75.3 µM), usual class: inhibitors | 220,000 compounds, 7.3% hits | AID 1030; active means well fitted inhibition curve with a large enough effect, not every such curve was filed as active; inconclusive means small, poorly fitted or top-dose-only effect, or another doubt; inactive means no such curve, though single readings can be large or run the other way
Target sequence (P00352 whole entry, looked up): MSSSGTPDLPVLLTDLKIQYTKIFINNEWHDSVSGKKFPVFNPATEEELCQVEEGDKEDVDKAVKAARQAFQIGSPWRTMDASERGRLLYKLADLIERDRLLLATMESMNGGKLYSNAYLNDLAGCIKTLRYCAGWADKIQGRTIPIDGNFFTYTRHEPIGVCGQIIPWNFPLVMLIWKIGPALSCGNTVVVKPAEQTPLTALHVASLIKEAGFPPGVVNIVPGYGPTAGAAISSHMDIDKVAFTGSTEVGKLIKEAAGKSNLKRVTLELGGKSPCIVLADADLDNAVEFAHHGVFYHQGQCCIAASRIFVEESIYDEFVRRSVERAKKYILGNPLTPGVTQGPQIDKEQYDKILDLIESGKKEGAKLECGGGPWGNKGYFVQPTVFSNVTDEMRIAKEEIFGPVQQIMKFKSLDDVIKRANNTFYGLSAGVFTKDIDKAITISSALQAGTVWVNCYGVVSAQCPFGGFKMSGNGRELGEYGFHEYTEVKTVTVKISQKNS
Of the large screens only hits and unclear results are named; the others gave an inactive call; ! = not active in a repeat. Unless noted, the call rests on the fitted dose curve; in most records, active means well fitted curve in the direction sought with a large enough effect; inconclusive means small, poorly fitted or top-dose-only effect, or another doubt; inactive means no such curve, though single readings can be large; an effect the other way counts as inactive or inconclusive.

c1csc(Cn2nnnc2CN2CCN(c3nc4ccccc4s3)CC2)c1	PNC assembly inh inconclusive, ALDH1A1 inh 16µM
Clc1ccc([C@H](Cn2ccnc2)OCc2c(Cl)cccc2Cl)c(Cl)c1	none (no result: PNC assembly inh)
Clc1nc2ccccc2nc1Cl	none (no result: PNC assembly inh, GLA inh pH 4.5)
Cc1ccc(NCc2nnc(SCC#N)o2)c(C)c1	PNC assembly inh -100
Cc1ccc(/C=N/c2sc3c(c2C#N)CCCCC3)o1	ALDH1A1 inh inconclusive
O=C(CSc1ncccn1)NN=C1CCCCCC1	none
CCC(c1nnnn1CCOC)N(Cc1cc2c(C)cc(C)cc2[nH]c1=O)CC1CCCO1 (configuration not stated)	ALDH1A1 inh 11µM
COC(=O)c1ccc(CSc2nc(N3CCOCC3)c3c(c2C#N)CC(C)(C)OC3)o1	PNC assembly inh inconclusive, ALDH1A1 inh 1.3µM
CC(C)COC(=O)NCCCOC(=O)Nc1ccccc1	ALDH1A1 inh 22µM
COCCn1c(C)cc(C2=NNC(=Nc3ccccc3)SC2)c1C	ALDH1A1 inh inconclusive
O=C(O)c1ccc(-c2ccccc2C(F)(F)F)o1	none
CCSc1cc(C2C(C#N)=C(N)OC(C)=C2C(=O)OC)c(C)o1 (configuration not stated)	ALDH1A1 inh 20µM
CN(C)c1ncc2nc(-c3ccccc3)c(=O)n(-c3ccccc3)c2n1	ALDH1A1 inh inconclusive (no result: 12-hLO inh, PNC assembly inh, GLA inh pH 4.5, HPGD inh)
COc1cc(C)c(CNc2cc(C)cc(C)c2)cc1C	none
CCN(CC)C(=O)CSc1nc2cc3c(cc2c(=O)n1Cc1ccco1)OCO3	ALDH1A1 inh 0.89µM (no result: 12-hLO inh, PNC assembly inh, HPGD inh)
CN1C(=S)N(c2cccnc2)C(=O)/C1=C\c1ccc(C(C)(C)C)cc1	ALDH1A1 inh 7.1µM (no result: 12-hLO inh, PNC assembly inh, HPGD inh)
NS(=O)(=O)c1ccc(CNS(=O)(=O)c2ccc(Cl)nc2)cc1	ALDH1A1 inh 22µM (no result: 12-hLO inh, PNC assembly inh, HPGD inh)
N#C/C(=C\c1cccc(NC(=O)c2ccccc2Cl)c1)C(=O)NCCc1ccccc1	HPGD inh inconclusive, ALDH1A1 inh 25.1µM
CC1(C)[C@@H]2CC[C@@]1(C)C(=O)C2	ALDH1A1 inh inconclusive (no result: PNC assembly inh)
CC(CNC(=O)C(=O)NC(C)CCc1ccccc1)Cc1ccccc1 (configuration not stated)	none
Cc1ccc2oc(-c3ccccc3)c(O)c(=O)c2c1	none (no result: PNC assembly inh)
CCCOc1ccc(N2CC(C(=O)Nc3ccc(N4CCOCC4)cc3)CC2=O)cc1 (configuration not stated)	none (no result: 12-hLO inh, PNC assembly inh, HPGD inh)
O=C(C1CC1)N1CCc2cc(Br)cc(S(=O)(=O)NCc3ccco3)c21	ALDH1A1 inh 2µM
CCN(CC)S(=O)(=O)N1CCC(C(=O)NCC2COc3ccccc3O2)CC1 (configuration not stated)	ALDH1A1 inh 2.51µM
COc1ccccc1OCCSc1nnnn1-c1ccc(C)cc1	PNC assembly inh inconclusive
O=C(NCc1cccnc1)c1cn(-c2ccccc2)nc1-c1ccccc1	ALDH1A1 inh 4.5µM (no result: 12-hLO inh, PNC assembly inh, HPGD inh)
O=C(NCc1cccs1)c1ccc(N2CCCCC2)nc1	HPGD inh 16µM, ALDH1A1 inh 13µM
O=C(c1noc2c1CCCC2)N1CCC(CO)(Cc2ccccc2Cl)CC1	ALDH1A1 inh inconclusive (no result: 12-hLO inh, PNC assembly inh, HPGD inh)
CCOc1ccc(C(=O)CN2CCN(S(=O)(=O)c3ccc(Br)cc3)CC2)cc1	ALDH1A1 inh 22.4µM
CCOC(=O)C1=C(CSc2nc(C)cc(C)c2C#N)OC(N)=C(C#N)C1c1ccccc1 (configuration not stated)	12-hLO inh inconclusive, HPGD inh inconclusive, ALDH1A1 inh 10µM
O=C(OC1CCOC1=O)c1cc(-c2ccc(Br)cc2)nc2ccccc12 (configuration not stated)	PNC assembly inh -119, ALDH1A1 inh inconclusive
COCc1cc(C)nc2sc(C(=O)NN)c(-n3cccc3)c12	ALDH1A1 inh 0.5µM (no result: 12-hLO inh, PNC assembly inh, HPGD inh)
COc1ccc(N(C)C(=O)c2onc3c2CCCC3)cc1	PNC assembly inh inconclusive
CCCC(c1nnnn1CC(=O)OCC)N(Cc1cc2c(C)cc(C)cc2[nH]c1=O)C1CCCC1 (configuration not stated)	ALDH1A1 inh 8.9µM
CN(C)CCCN1c2ccccc2Sc2ccc(Cl)cc21	PNC assembly inh -110!
CC1CCCCN1C(=O)COc1ccccc1F (configuration not stated)	none (no result: 12-hLO inh, PNC assembly inh, HPGD inh)
CC(=O)N1CCN(c2cc3c(cc2F)c(=O)c(C(=O)O)cn3C2CC2)CC1	ALDH1A1 inh inconclusive (no result: 12-hLO inh, PNC assembly inh, HPGD inh)
Cc1ccc(C)c(N2CCN(C(c3ccncc3)c3nnnn3Cc3ccccc3)CC2)c1 (configuration not stated)	HPGD inh inconclusive, ALDH1A1 inh 13µM
CC(=O)c1c(C)[nH]c(C(=O)CSc2nc3ccc(C)cc3[nH]2)c1C	ALDH1A1 inh 25µM
CC(C)C[C@H](NC(=O)CNC(=O)[C@H](C)NC(=O)[C@H](CC(C)C)NC(=O)[C@H](CCCNC(=N)N)NC(=O)[C@H](Cc1cnc[nH]1)NC(=O)[C@@H](NC(=O)[C@@H](NC(=O)[C@@H]1CSSC[C@H](NC(=O)[C@@H](N)CO)C(=O)N[C@@H](CC(N)=O)C(=O)N[C@@H]([C@@H](C)O)C(=O)N[C@@H](C)C(=O)N[C@@H]([C@@H](C)O)C(=O)N1)C(C)C)[C@@H](C)O)C(=O)N[C@@H](CC(C)C)C(=O)N[C@@H](CO)C(=O)N[C@@H](CCCNC(=N)N)C(=O)N[C@@H](CO)C(=O)NCC(=O)NCC(=O)N[C@H](C(=O)N[C@H](C(=O)N[C@@H](CCCCN)C(=O)N[C@@H](CC(=O)O)C(=O)N[C@@H](CC(N)=O)C(=O)N[C@@H](Cc1ccccc1)C(=O)N[C@H](C(=O)N1CCC[C@H]1C(=O)N[C@H](C(=O)N[C@@H](CC(N)=O)C(=O)N[C@H](C(=O)NCC(=O)N[C@@H](CO)C(=O)N[C@@H](CCCCN)C(=O)N[C@@H](C)C(=O)N[C@@H](Cc1ccccc1)C(N)=O)C(C)C)[C@@H](C)O)C(C)C)C(C)C)C(C)C	none (no result: 12-hLO inh, PNC assembly inh, GLA inh pH 4.5, HPGD inh, ALDH1A1 inh)
Cc1c(C(=O)NCc2ccccc2)oc2ccc(S(=O)(=O)N3CCCC3)cc12	ALDH1A1 inh inconclusive
Clc1ccccc1OCc1nnc2n1CCCCC2	none (no result: 12-hLO inh, PNC assembly inh, HPGD inh, ALDH1A1 inh)
C=CCNC(=O)CN(c1ccc(F)cc1)S(=O)(=O)c1ccc(OC)cc1	none
CCOC(=O)CNC(=S)n1cnc(N)n1	ALDH1A1 inh 32µM (no result: 12-hLO inh, PNC assembly inh, HPGD inh)
CCC(=O)Nc1ccc2c(c1)C(=O)N(C)C2=O	HPGD inh inconclusive, ALDH1A1 inh inconclusive
Cn1c(SCC(=O)Nc2ccc3nc(SCC(=O)N4CCCC4)sc3c2)nnc1-c1ccccc1	HPGD inh 3.98µM, ALDH1A1 inh 22.4µM
CCn1c(SCC(=O)Nc2ccccc2OC)nc(O)cc1=O	none (no result: 12-hLO inh, PNC assembly inh, HPGD inh, ALDH1A1 inh)
COc1ccccc1-c1nc(-c2ccc(C)nc2OC)no1	PNC assembly inh -98, ALDH1A1 inh inconclusive
COC(=O)C1C(=O)c2c([nH]c(C(=O)OC3CCCC3)c2C)CC1C (configuration not stated)	ALDH1A1 inh inconclusive
O=C(O)c1ccc(Cl)c(NC(=S)NC(=O)c2ccccc2[N+](=O)[O-])c1	ALDH1A1 inh 22µM (no result: 12-hLO inh, PNC assembly inh, HPGD inh)
O=C(O)c1ccc(Sc2nnc(-c3cccc(Br)c3)o2)c([N+](=O)[O-])c1	HPGD inh 14µM
CC(Nc1c([N+](=O)[O-])c(=O)oc2ccccc12)C(Cl)c1ccccc1 (configuration not stated)	ALDH1A1 inh inconclusive
CCC(Oc1ccccc1)C(=O)Nc1nnc(C)s1 (configuration not stated)	PNC assembly inh -117
O=C(CCS(=O)(=O)c1cccc2nsnc12)N1CCN(C(=O)c2ccco2)CC1	ALDH1A1 inh 25.1µM
COc1ccc(CCC(=O)NNC(=S)Nc2cccc(C(C)=O)c2)cc1	none (no result: 12-hLO inh, PNC assembly inh, HPGD inh)

Assay outcomes as filed in PubChem.
